From PubChem BioAssay (EPA / NIEHS)
Results filed as inconclusive are left out. The source made the active and inactive calls. Rule for the calls, unless noted: active = hit-call score of the fitted dose curve at least 0.9, where 1 is the maximum; inconclusive = response in the unintended direction; inactive = score below 0.9.

Columns and labels:
[1] = ATG_TGFb_CIS: Attagene CIS-FACTORIAL HepG2 Assay for human Transforming Growth Factor (TGF) (AID 2282967; active = hit-call score of the fitted dose curve at least 0.9, where 1 is the maximum; inactive = score below 0.9); conditions: HepG2 Attagene CIS TGFb reporter, mRNA transcription; actives raise or lower the signal
Summary of the method: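 Transcript-level reporter readout: HepG2 transfectants, 24 h exposure, RNA to cDNA, reporter-specific PCR, fluorescent primer extension, capillary sizing against ROX standards. Gain- or loss-of-signal relative to DMSO.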

[2] = ATG_VDRE_CIS: Attagene CIS-FACTORIAL HepG2 Assay for human Vitamin D Receptor Element (VDRE) (AID 2282968; active = hit-call score of the fitted dose curve at least 0.9, where 1 is the maximum; inactive = score below 0.9); conditions: HepG2 VDRE cis-reporter transcription, actives raise or lower the signal
Summary of the method: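 Transiently transfected HepG2 cells carrying cis-regulated reporter transcription units were exposed for 24 h. Reporter mRNA was measured by RT-PCR with fluorescent labelling and capillary electrophoresis, and fitted in both directions against DMSO.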

[3] = biological target: Nuclear receptor subfamily 1 group I member 3 (Homo sapiens) (UniProt Q14994); experiment: ATG_CAR_TRANS: Attagene TRANS-FACTORIAL HepG2 Assay for human Constitutive Androstane Receptor (CAR) (AID 2282969); conditions: HepG2 Attagene TRANS-FACTORIAL CAR reporter;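 note: activators raise reporter mRNA above DMSO so AC50 marks induction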
Sequence of Nuclear receptor subfamily 1 group I member 3 (Homo sapiens) (Q14994 whole entry, looked up, the tested form may be a part): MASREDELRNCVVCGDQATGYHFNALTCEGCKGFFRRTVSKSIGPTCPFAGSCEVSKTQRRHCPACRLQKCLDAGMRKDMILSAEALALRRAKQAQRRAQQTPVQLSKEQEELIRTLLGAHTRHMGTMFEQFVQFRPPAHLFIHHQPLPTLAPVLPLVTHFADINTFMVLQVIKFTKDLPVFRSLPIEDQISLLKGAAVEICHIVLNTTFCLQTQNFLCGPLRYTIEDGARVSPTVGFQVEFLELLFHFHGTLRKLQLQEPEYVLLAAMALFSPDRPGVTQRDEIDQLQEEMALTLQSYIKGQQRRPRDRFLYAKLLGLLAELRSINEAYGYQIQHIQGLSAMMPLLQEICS
Summary of the method: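 HepG2 cells transiently transfected with GAL4-UAS reporter units; TRANS format reads activity of exogenous chimeric NR-Gal4 protein. After 24 h dosing, reporter mRNA quantified by RT-PCR, 6-FAM labelling and capillary electrophoresis; gain of signal fitted against DMSO.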

[4] = biological target: X-box-binding protein 1 (Homo sapiens) (UniProt P17861); experiment: ATG_Xbp1_CIS: Attagene CIS-FACTORIAL HepG2 Assay for human X-box Binding Protein 1 (XBP1) (AID 2282972; active = hit-call score of the fitted dose curve at least 0.9, where 1 is the maximum; inactive = score below 0.9); conditions: HepG2 XBP1 cis-element reporter, Attagene multiplex; actives raise or lower the signal
Sequence of X-box-binding protein 1 (Homo sapiens) (P17861 whole entry, looked up): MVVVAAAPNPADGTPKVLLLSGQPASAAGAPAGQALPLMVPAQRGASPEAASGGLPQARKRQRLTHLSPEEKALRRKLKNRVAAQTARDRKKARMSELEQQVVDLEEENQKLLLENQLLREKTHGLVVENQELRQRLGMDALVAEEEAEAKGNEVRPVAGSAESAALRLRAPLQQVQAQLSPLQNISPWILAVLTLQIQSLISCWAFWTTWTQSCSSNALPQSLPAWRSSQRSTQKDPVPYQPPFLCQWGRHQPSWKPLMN
Summary of the method: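 HepG2, transient MRTU transfection (cis-promoter driven), 24 h compound exposure. Total RNA → oligo(dT) RT → PCR → 6-FAM labeling → HpaI cut → CE. Bidirectional fit vs DMSO.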

[5] = biological target: Glucocorticoid receptor (Homo sapiens) (UniProt P04150); experiment: ATG_GR_TRANS: Attagene TRANS-FACTORIAL HepG2 Assay for human Glucocorticoid Receptor (GR) (AID 2282978); conditions: HepG2 Attagene TRANS GR reporter, mRNA transcription;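 note: activators score as hits since higher reporter transcript over DMSO is fitted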
Sequence of Glucocorticoid receptor (Homo sapiens) (P04150 whole entry, looked up, the tested form may be a part): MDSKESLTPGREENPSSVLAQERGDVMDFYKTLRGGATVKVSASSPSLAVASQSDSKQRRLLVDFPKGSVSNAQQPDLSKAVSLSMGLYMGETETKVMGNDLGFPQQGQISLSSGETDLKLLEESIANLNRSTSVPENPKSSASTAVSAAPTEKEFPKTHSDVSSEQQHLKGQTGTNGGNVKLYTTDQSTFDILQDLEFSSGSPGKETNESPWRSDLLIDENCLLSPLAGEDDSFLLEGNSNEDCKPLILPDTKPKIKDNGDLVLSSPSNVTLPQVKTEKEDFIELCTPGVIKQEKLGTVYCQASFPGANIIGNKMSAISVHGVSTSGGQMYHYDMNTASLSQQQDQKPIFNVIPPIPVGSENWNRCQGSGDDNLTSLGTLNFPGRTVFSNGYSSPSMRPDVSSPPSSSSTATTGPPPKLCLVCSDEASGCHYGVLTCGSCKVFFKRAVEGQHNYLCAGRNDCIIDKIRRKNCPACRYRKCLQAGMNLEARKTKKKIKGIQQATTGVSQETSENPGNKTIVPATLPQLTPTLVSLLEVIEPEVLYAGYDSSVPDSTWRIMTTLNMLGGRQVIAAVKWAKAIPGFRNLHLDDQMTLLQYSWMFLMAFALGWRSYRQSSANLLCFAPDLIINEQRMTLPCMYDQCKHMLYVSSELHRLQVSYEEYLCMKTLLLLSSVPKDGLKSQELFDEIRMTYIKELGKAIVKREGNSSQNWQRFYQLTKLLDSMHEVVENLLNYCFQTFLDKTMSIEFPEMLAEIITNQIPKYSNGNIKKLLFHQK
Summary of the method: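 HepG2 cells transiently transfected with GAL4-UAS reporter units and exogenous GR-Gal4 chimera, dosed 24 h. Reporter mRNA by RT-PCR, FAM labeling, HpaI digest and capillary electrophoresis; gain-of-signal fit versus DMSO.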

[6] = biological target: Bile acid receptor (Homo sapiens) (UniProt Q96RI1); experiment: ATG_FXR_TRANS: Attagene TRANS-FACTORIAL HepG2 Assay for Farnesoid X Receptor (FXR) (AID 2282979); conditions: HepG2 Attagene TRANS FXR-GAL4 reporter transcription;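 note: hits raise reporter mRNA above DMSO so AC50 marks FXR activation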
Sequence of Bile acid receptor (Homo sapiens) (Q96RI1 whole entry, looked up, the tested form may be a part): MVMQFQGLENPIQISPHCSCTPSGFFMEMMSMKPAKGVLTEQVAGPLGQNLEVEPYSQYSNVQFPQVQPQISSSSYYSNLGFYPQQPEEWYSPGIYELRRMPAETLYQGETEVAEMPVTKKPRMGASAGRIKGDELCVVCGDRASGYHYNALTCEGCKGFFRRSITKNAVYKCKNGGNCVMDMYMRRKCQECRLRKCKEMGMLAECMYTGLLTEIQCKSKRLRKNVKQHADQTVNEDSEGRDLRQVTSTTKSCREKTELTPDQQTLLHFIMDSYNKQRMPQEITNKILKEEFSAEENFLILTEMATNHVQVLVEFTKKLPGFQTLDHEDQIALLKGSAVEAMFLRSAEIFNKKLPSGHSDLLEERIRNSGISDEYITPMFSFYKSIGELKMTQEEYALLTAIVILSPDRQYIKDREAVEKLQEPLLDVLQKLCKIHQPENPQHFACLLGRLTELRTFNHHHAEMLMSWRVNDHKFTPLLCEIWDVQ
Summary of the method: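 After 24 h chemical treatment of transfected HepG2 cells, GAL4-UAS reporter transcripts driven by an exogenous FXR-GAL4 fusion were measured by RT-PCR and capillary electrophoresis. Increases over DMSO were fitted.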

[7] = biological target: Oxysterols receptor LXR-beta (Homo sapiens) (UniProt P55055); experiment: ATG_LXRb_TRANS: Attagene TRANS-FACTORIAL HepG2 Assay for human Liver X Receptor beta (LXRb) (AID 2282981); conditions: HepG2 Attagene TRANS GAL4-LXRb reporter, mRNA
Summary of the method: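 HepG2 cells transiently transfected with GAL4-UAS reporter units for chimeric NR-Gal4 proteins, dosed for 24 h. Reporter transcripts measured by RT-PCR and capillary electrophoresis; gain-of-signal fitting relative to DMSO.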

[8] = biological target: Hepatocyte nuclear factor 4-alpha (Homo sapiens) (UniProt P41235); experiment: ATG_HNF4a_TRANS: Attagene TRANS-FACTORIAL HepG2 Assay for human Hepatocyte Nuclear Factor 4 alpha (HNF4a) (AID 2282982); conditions: HepG2 HNF4a transactivation reporter, mRNA readout
Sequence of Hepatocyte nuclear factor 4-alpha (Homo sapiens) (P41235 whole entry, looked up, the tested form may be a part): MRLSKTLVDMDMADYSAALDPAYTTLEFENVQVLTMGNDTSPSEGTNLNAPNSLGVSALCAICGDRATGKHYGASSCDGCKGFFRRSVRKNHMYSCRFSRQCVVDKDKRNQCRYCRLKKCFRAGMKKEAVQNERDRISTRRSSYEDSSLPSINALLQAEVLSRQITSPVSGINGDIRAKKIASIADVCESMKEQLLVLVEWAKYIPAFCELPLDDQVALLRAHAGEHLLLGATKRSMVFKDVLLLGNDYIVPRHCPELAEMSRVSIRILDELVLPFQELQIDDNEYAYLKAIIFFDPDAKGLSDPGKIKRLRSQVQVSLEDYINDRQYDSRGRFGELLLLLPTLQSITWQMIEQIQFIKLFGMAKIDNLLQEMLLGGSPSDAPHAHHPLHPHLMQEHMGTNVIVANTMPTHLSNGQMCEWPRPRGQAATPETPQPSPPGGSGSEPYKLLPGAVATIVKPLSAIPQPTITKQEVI
Summary of the method: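 HepG2 cells transiently transfected with HNF4a-Gal4 chimera and GAL4-UAS reporter units, dosed for 24 h. Reporter mRNA measured by RT-PCR, fluorescent primer extension and capillary electrophoresis; gain-of-signal fitted relative to DMSO.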

[9] = ATG_M_06_TRANS: Attagene TRANS-FACTORIAL HepG2 Assay for M06 Transcription Factor (Internal Marker) (AID 2282983); conditions: HepG2 Attagene TRANS M06 internal marker reporter;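 note: reporter transcript level by RT-PCR then capillary electrophoresis fluorescence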
Summary of the method: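 Internal-marker background readout from a multiplexed TRANS reporter system in HepG2; 24 h dosing; mRNA induction quantified by RT-PCR plus capillary electrophoresis fluorescence; DMSO as negative control and baseline.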

[10] = biological target: Nuclear receptor subfamily 4 group A member 2 (Homo sapiens) (UniProt P43354); experiment: ATG_NURR1_TRANS: Attagene TRANS-FACTORIAL HepG2 Assay for human Nuclear Receptor Related Protein 1 (NURR1) (AID 2282985); conditions: HepG2 Attagene TRANS reporter, mRNA readout
Sequence of Nuclear receptor subfamily 4 group A member 2 (Homo sapiens) (P43354 whole entry, looked up, the tested form may be a part): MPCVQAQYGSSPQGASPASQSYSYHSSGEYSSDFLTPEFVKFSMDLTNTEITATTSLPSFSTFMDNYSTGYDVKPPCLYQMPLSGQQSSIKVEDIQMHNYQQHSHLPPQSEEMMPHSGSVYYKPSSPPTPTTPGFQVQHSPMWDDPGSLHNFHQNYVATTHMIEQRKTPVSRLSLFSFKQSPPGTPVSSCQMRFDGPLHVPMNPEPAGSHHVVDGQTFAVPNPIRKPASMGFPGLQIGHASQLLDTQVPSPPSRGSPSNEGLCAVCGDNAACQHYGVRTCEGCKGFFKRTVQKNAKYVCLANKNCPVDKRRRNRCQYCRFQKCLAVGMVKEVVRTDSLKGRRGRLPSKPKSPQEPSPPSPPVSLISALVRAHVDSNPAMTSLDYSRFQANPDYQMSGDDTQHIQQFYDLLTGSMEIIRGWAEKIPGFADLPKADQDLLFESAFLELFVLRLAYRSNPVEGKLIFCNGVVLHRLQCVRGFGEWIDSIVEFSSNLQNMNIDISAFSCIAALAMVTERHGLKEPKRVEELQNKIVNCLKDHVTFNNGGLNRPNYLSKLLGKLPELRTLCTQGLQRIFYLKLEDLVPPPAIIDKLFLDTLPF
Summary of the method: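 HepG2 cells transiently transfected with NURR1-Gal4 chimera and GAL4-UAS reporter units; after 24 hr compound exposure, reporter mRNA quantified by RT-PCR and capillary electrophoresis; gain of signal fitted against DMSO.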

[11] = biological target: Transcriptional activator Myb (Homo sapiens) (UniProt P10242); experiment: ATG_Myb_CIS: Attagene CIS-FACTORIAL HepG2 Assay for human Myeloblastosis (Myb) Proto-Oncogene Transcription Factor (AID 2282986; active = hit-call score of the fitted dose curve at least 0.9, where 1 is the maximum; inactive = score below 0.9); conditions: HepG2 Attagene CIS-FACTORIAL Myb reporter transcription; actives raise or lower the signal
Sequence of Transcriptional activator Myb (Homo sapiens) (P10242 whole entry, looked up): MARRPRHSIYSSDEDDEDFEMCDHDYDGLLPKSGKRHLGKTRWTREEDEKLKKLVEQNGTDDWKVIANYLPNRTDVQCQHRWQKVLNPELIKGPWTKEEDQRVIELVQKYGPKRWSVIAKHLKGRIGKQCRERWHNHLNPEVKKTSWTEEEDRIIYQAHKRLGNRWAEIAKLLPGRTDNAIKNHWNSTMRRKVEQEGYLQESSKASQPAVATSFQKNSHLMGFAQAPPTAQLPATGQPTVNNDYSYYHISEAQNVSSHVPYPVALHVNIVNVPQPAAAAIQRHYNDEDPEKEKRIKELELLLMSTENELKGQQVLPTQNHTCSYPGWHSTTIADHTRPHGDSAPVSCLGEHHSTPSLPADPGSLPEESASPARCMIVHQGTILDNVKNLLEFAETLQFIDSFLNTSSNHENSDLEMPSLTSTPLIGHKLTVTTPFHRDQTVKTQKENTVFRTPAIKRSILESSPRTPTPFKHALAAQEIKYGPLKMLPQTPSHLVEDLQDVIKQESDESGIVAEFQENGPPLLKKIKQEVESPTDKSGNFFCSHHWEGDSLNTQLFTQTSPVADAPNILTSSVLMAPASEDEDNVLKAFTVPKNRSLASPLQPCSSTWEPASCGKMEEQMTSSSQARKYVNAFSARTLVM
Summary of the method: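 Transiently transfected HepG2 cells carrying a multiplexed cis-promoter reporter set report endogenous Myb activity after 24 h compound exposure. Reporter mRNA is read by RT-PCR with capillary electrophoresis of fluorescent products, fitted bidirectionally against DMSO.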

[12] = ATG_NFI_CIS: Attagene CIS-FACTORIAL HepG2 Assay for human Nuclear Factor I (NFI) (AID 2282989; active = hit-call score of the fitted dose curve at least 0.9, where 1 is the maximum; inactive = score below 0.9); conditions: HepG2 cis-regulatory reporter, NFI response element transcription; actives raise or lower the signal
Summary of the method: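 After transient transfection of HepG2 with cis-promoter reporter constructs and 24 h dosing, RNA is reverse-transcribed, amplified, 6-FAM end-labelled and HpaI-digested before capillary analysis. Bidirectional curve fitting against DMSO.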

[13] = biological target: Estrogen receptor (Homo sapiens) (UniProt P03372); experiment: ATG_ERa_TRANS: Attagene TRANS-FACTORIAL HepG2 Assay for human Estrogen Receptor alpha (ERa) (AID 2282970); conditions: HepG2 Attagene TRANS ERa GAL4 reporter, mRNA
Sequence of Estrogen receptor (Homo sapiens) (P03372 whole entry, looked up, the tested form may be a part): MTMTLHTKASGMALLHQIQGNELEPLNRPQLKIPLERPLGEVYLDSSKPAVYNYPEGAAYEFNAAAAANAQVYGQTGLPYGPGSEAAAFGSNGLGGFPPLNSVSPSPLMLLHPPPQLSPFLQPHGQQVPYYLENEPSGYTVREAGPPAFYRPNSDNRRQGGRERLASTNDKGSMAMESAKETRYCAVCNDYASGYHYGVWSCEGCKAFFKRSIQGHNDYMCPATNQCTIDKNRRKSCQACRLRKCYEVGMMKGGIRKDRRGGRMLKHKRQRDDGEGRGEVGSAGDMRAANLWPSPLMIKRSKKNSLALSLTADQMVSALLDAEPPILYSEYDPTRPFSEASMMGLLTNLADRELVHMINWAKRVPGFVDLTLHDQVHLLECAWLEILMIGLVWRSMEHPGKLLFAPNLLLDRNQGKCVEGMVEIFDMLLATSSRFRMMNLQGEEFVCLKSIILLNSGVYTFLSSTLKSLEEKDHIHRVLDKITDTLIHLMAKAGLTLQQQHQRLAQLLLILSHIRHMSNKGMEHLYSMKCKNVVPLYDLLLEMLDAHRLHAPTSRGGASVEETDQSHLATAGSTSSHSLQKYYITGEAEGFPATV
Summary of the method: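 Multiplexed cell-based reporter format in HepG2: chimeric ERa-Gal4 protein drives GAL4-UAS reporter transcription. Fluorescent reporter mRNA quantified by capillary electrophoresis 24 hours after dosing; endpoint fitted as signal gain against DMSO.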

[14] = ATG_M_19_TRANS: Attagene TRANS-FACTORIAL HepG2 Assay for M19 Transcription Factor (Internal Marker) (AID 2282974); conditions: HepG2 Attagene TRANS-FACTORIAL M19 internal marker reporter
Summary of the method: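 HepG2 transiently transfected with GAL4-UAS multiplex reporter constructs, exposed 24 h; reporter RNA quantified by RT-PCR, 6-FAM labeling, HpaI digestion and capillary electrophoresis; internal background marker fitted upward versus DMSO.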

[15] = biological target: Nuclear respiratory factor 1 (Homo sapiens) (UniProt Q16656); experiment: ATG_NRF1_CIS: Attagene CIS-FACTORIAL HepG2 Assay for human Nuclear Respiratory Factor 1 (NRF1) Orphan Gene (AID 2282987; active = hit-call score of the fitted dose curve at least 0.9, where 1 is the maximum; inactive = score below 0.9); conditions: HepG2 NRF1 cis-element reporter, Attagene multiplex; actives raise or lower the signal
Sequence of Nuclear respiratory factor 1 (Homo sapiens) (Q16656 whole entry, looked up): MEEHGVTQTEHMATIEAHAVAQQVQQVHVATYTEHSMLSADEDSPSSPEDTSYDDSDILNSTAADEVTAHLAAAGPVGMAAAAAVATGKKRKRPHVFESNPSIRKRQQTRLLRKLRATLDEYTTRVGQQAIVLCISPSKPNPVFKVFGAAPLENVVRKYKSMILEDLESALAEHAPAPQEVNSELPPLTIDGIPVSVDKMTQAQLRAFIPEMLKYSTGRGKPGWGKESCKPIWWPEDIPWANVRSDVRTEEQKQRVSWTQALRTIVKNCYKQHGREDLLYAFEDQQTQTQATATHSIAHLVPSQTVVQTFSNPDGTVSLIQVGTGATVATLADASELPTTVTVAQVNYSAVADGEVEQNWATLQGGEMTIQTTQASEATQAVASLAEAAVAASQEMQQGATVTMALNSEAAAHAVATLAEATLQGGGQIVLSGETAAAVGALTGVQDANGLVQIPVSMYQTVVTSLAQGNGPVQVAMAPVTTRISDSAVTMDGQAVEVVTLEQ
Summary of the method: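 HepG2 cells transiently transfected with multiple cis-regulated reporter units, exposed 24 h. Reporter mRNAs measured by RT-PCR, fluorescent labelling, HpaI digestion and capillary electrophoresis; bidirectional fitting against DMSO.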

[16] = biological target: Steroid hormone receptor ERR1 (Homo sapiens) (UniProt P11474); experiment: ATG_ERRa_TRANS: Attagene TRANS-FACTORIAL HepG2 Assay for human Estrogen-Related Receptor alpha (ERRa) (AID 2282971); conditions: HepG2 Attagene TRANS reporter, ERRa transactivation
Summary of the method: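 Signal gain relative to DMSO for an ERRa-Gal4 chimeric receptor, read as reporter mRNA by RT-PCR/capillary electrophoresis. Human HepG2 liver cells, transient multiplex reporter transfection, 24 h chemical exposure.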

[17] = biological target: Estrogen-related receptor gamma (Homo sapiens) (UniProt P62508); experiment: ATG_ERRg_TRANS: Attagene TRANS-FACTORIAL HepG2 Assay for human Estrogen-Related Receptor gamma (ERRg) (AID 2282977); conditions: HepG2 Attagene TRANS reporter, ERRg transactivation;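 note: hits increase reporter signal over DMSO so potencies reflect activators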
Summary of the method: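 Transfect HepG2 with multiple GAL4-UAS reporter transcription units; dose chemicals 24 h; isolate RNA, reverse-transcribe with oligo(dT), PCR-amplify, label with 6-FAM, digest with HpaI; size fragments by capillary electrophoresis. DMSO serves as negative control.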

[18] = ATG_GAL4_TRANS: Attagene TRANS-FACTORIAL HepG2 Assay for GAL4 (Internal Marker) (AID 2282976); conditions: HepG2 Attagene TRANS GAL4 internal marker reporter
Summary of the method: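 Liver HepG2 line bearing multiplexed GAL4-UAS reporter constructs; 24 h chemical treatment. Transcripts were quantified as fluorescent fragments on capillary electrophoresis after RT-PCR and HpaI cut, with activity fitted upward from DMSO.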

SMILES | outcome [1] | outcome [2] | outcome [3] | outcome [4] | outcome [5] | outcome [6] | outcome [7] | outcome [8] | outcome [9] | outcome [10] | outcome [11] | outcome [12] | AC50 [2] | outcome [13] | outcome [14] | AC50 [6] | outcome [15] | outcome [16] | outcome [17] | outcome [18]
CCCCC(CC)CO (stereo not given) | inactive | inactive | inactive | inactive | inactive | inactive | inactive | inactive | inactive | inactive | inactive | inactive | – | – | – | – | – | – | – | –
Cc1c(C)c2c(c(C)c1O)CCC(C)(COc1ccc(CC3SC(=O)NC3=O)cc1)O2 (stereo not given) | inactive | – | inactive | inactive | – | – | – | – | – | inactive | inactive | inactive | 13.9 µM (active) | inactive | inactive | 17.4 µM (active) | inactive | – | – | –
CCC(C)N(C)C(=O)c1cc2ccccc2c(-c2ccccc2Cl)n1 (stereo not given) | inactive | – | – | inactive | – | – | – | – | – | inactive | inactive | inactive | 1.54 µM (active) | inactive | inactive | – | – | – | – | –
CCCC(=O)O | inactive | inactive | inactive | inactive | – | – | – | inactive | – | inactive | inactive | inactive | – | – | inactive | – | – | inactive | inactive | –
O=C1CCCCC1 | inactive | – | inactive | inactive | inactive | – | – | inactive | inactive | inactive | inactive | inactive | – | inactive | – | – | inactive | inactive | – | inactive
